Screening results: PubChem, Johns Hopkins Ion Channel Center
KCNQ2 pot: KCNQ2 (rat) channel potentiation; O88943; CHO-K1 KCNQ2, FluxOR thallium flux fluorescence; active compounds read high; B-score at 10 µM; 0.54% of 310,000 active; AID 2239;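 active = fluorescence ratio B-score at least 3 SD of library B-scores, with initial fluorescence B-score within 3 of them, cut at about 5.3 in these data; same plate scores as AID 2156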;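 also: B-score of peak minus minimum over baseline fluorescence ratio after K+ and Tl+ stimulus; positive B-score means potentiation of KCNQ2 with more thallium influx and brighter signal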
KCNQ2 block: blocks the rat KCNQ2 potassium channel; CHO-K1 KCNQ2, FluxOR thallium flux, 20 min; active compounds read low; B-score at 10 µM; 1.1% of 310,000 active;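 active = fluorescence ratio B-score at most minus 3 library SDs, with starting brightness B-score within 2 library SDs, cut at about -5.5 in these data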
KCNQ2 inh conf: rat KCNQ2 channel inhibition, confirmatory screen; KCNQ2-expressing cells, thallium flux; active compounds read low; AID 493025; shares compounds with KCNQ2 block; activity change, negative = inhibition, % at 10 µM; 57% of 1,000 active
KCNQ1 spec: selectivity of KCNQ2 inhibitors against human KCNQ1 | 15% of 1,000 active | KCNQ1-expressing cells, FluxOR thallium flux fluorescence; active compounds read low | activity change, negative = inhibition, % at 10 µM | AID 493026 | shares compounds with KCNQ2 block;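 active = activity change at least 3 SD of negative controls below their mean in both duplicate wells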;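 also: CHO cells stably transfected with KCNQ1 and depolarized by potassium stimulus; peak minus minimum fluorescence over baseline after thallium addition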
Target sequence (P51787 whole entry, looked up): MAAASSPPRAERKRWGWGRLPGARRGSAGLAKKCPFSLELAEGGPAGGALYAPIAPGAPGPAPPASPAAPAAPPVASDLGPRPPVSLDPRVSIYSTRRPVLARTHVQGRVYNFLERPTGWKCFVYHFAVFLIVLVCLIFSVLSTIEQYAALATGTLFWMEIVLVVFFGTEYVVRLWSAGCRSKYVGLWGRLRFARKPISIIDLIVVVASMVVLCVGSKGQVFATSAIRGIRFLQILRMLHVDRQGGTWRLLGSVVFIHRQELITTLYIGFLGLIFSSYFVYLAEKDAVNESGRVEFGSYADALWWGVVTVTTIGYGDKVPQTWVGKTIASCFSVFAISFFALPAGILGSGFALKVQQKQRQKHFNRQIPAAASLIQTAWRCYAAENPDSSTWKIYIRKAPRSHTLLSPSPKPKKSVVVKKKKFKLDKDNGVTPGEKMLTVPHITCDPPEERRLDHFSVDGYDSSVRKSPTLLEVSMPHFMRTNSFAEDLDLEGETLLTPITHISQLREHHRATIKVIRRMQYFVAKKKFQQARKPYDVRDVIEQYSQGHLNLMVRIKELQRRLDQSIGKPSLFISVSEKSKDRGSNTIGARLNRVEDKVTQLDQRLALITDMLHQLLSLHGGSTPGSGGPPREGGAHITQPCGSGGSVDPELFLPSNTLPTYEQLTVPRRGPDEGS
CHO Tl ctr: counter-screen for KCNQ2 inhibitors: effect in parental CHO cells; activity change, % at 10 µM; thallium flux counter-screen; active compounds read low; AID 493029; shares compounds with KCNQ2 block; 14% of 1,000 active
KCNQ2 inh confirm: rat KCNQ2 inhibition confirmed by electrophysiology. calls only at 10 µM. KCNQ2-expressing cells, automated patch clamp current. AID 588531. shares compounds with KCNQ2 block. 49% of 550 active
A number is an active result; 0 = inactive; - = no result shown; + = active, no number. This is a sample that favours compounds with a hit; in the whole collection about 1.6% have one here. Unless noted, no rule for the calls is given here.

SMILES	KCNQ2 pot	KCNQ2 block	KCNQ2 inh conf	KCNQ1 spec	CHO Tl ctr	others
O=C(CCCOc1ccc(Cl)cc1Cl)N1CCCc2ccccc21	0	-14	0	0	0
C/C(CCc1ccccc1)=N\NC(=O)C(=O)Nc1cccc(Cl)c1	0	0	-	-	-
O=C(CSc1ccc(F)cc1)NC12CC3CC(CC(C3)C1)C2	-	0	-	-	-
Cc1cccc2cc(C(c3nnnn3C3CCCC3)N3CCOCC3)c(=O)[nH]c12 (stereo not given)	0	-7.8	-24%	0	0	KCNQ2 inh confirm=+
CCCC[C@@H]1C[C@H]1[C@@H](NC(=O)c1cccs1)c1ccc(C(F)(F)F)cc1	0	-8.7	-18%	0	0	KCNQ2 inh confirm=0
O=C(CCCCN1CCCCC1)c1ccccc1	0	0	-	-	-
CCCC(Oc1ccc(Br)cc1)c1nc2c3cc(OC)c(OC)cc3nc(=S)n2[nH]1 (stereo not given)	-	0	-	-	-
Cc1ccc(NC(=O)CNC(=O)c2ccco2)cc1	-	0	-	-	-
CCOc1ccc(-c2nnc(NC(=O)Cc3cc(OC)c(OC)c(OC)c3)o2)cc1	0	0	-	-	-
CC(C)C(NC(=O)c1c(F)cccc1F)C(=O)NC1CC(C)(C)NC(C)(C)C1 (stereo not given)	0	0	-	-	-
O=C(COC(=O)c1ccc[n+]([O-])c1)Nc1c(Br)cc([N+](=O)[O-])cc1Br	0	0	-	-	-
COc1ccc(-c2[nH]n(-c3ccc([N+](=O)[O-])cc3)c(=O)c2C=NCCN2CCNCC2)cc1	-	0	-	-	-
Cc1cccc(N2CCN(C(=O)C(Cc3ccccc3)n3cccc3)CC2)c1C (stereo not given)	0	-13	-43.0%	-34.5%	-31.0%	KCNQ2 inh confirm=0
COc1cccc(NC(=S)N2c3ccccc3CC2C)c1 (stereo not given)	0	0	-	-	-
CC1CN(S(=O)(=O)c2cccc(C(=O)Nc3ccccc3N3CCCCC3)c2)CC(C)O1 (stereo not given)	0	-9.5	-29%	0	0	KCNQ2 inh confirm=0
COc1ccc([N+](=O)[O-])cc1NC1CCN(C(=O)c2cccs2)CC1	-	0	-	-	-
CCOC(=O)N1CCN(C(=O)CN(c2cccc(OC)c2)S(C)(=O)=O)CC1	-	0	-	-	-
Clc1cccc(Cl)c1CSc1cc2c(nn1)-c1ccccc1CC2	0	-8.5	0	0	0
Cc1cc(C)c2[nH]c(O)c(N=NC(=S)NCC3CCCO3)c2c1 (stereo not given)	0	0	-	-	-
O=C(NC(=Nc1nc2ccccc2o1)NC(=O)c1ccccc1)c1ccccc1	-	0	-	-	-
CC(C)C(OC(=O)c1nsc(Cl)c1Cl)C(=O)NCC1CCCO1 (stereo not given)	-	0	-	-	-
COc1ccc(CCN(Cc2cc3cc(C)cc(C)c3nc2Cl)C(=O)C2CC2)cc1	0	-8.6	-32%	0	0	KCNQ2 inh confirm=0
C=CCN1C(=O)C(Cc2ccccc2)S/C1=N/N=C/c1cccs1 (stereo not given)	-	0	-	-	-
O=C(COC(=O)CC12CC3CC(CC(C3)C1)C2)Nc1cccnc1Cl	0	-7.3	-38%	0	0	KCNQ2 inh confirm=+
CCN(CC)CCCNC1CCS(=O)(=O)C1 (stereo not given)	0	-6.7	0	0	0
SMILES	KCNQ2 pot	KCNQ2 block	KCNQ2 inh conf	KCNQ1 spec	CHO Tl ctr	others
CCOc1ccc(C(=O)Nc2cc(C)on2)cc1OCC	0	0	-	-	-
COc1cccc(Nc2nc(NCCO)c3ccccc3n2)c1	-	0	-	-	-
CCCCCCCOC1(c2ccccc2)OC(=O)c2ccccc21 (stereo not given)	0	-8.5	-22%	0	0	KCNQ2 inh confirm=0
O=C(NC1c2ccccc2-c2ccccc21)N1CCOCC1	0	-7	-28%	0	0	KCNQ2 inh confirm=+
CC(C)(C)c1ccc(C(=O)NCCCNC(=O)c2ccccn2)cc1	-	0	-	-	-
CCOC(=O)CNC(=O)COc1ccc(Cl)cc1Br	-	0	-	-	-
O=C(CN(Cc1ccc(Cl)cc1)C(=O)CNS(=O)(=O)c1ccccc1)NCC1CCCO1 (stereo not given)	0	0	-	-	-
Cc1nc2c(-c3ccccc3)c(C)nn2c(N)c1-c1ccccc1	0	-7.5	-34%	0	0	KCNQ2 inh confirm=0
Cc1c(CCOC(=O)CC23CC4CC(CC(C)(C4)C2)C3)sc[n+]1CC(=O)c1ccccc1	0	-7.8	0	0	0
COc1cccc(N2[C@@H](CC(=O)O)c3ccc(/C=C/C(=O)O)cc3S2(=O)=O)c1	0	0	-	-	-
CCOc1ccc(-c2cc(N3C(=O)Nc4ccccc4N3O)n[nH]2)cc1	0	0	-	-	-
COc1ccccc1NC(=O)c1ccc(CSc2ccccc2)o1	-	0	-	-	-
Cc1cccc(C)c1OCCNC(=O)OCc1ccccc1	0	-6.88	0	0	0
Cc1cc(Cl)c2oc(C(=O)N3CCN(c4cccc(C)n4)CC3)c(C)c2c1	-	0	-	-	-
CC(C)C(C)NC(=O)CN1C(=O)NC2(CCc3ccccc32)C1=O (stereo not given)	0	0	-	-	-
c1ccc2c(OCCCN3CCCCCC3)cccc2c1	0	0	-	-	-
Cc1cc2cc(CNC(=O)C(C)Oc3ccccc3)ccc2n1C (stereo not given)	-	0	-	-	-
CCOc1cc(C(=O)N[C@@H](C)C(=O)N2CCC3(CC2)NCCc2[nH]cnc23)cc(OCC)c1OCC	-	0	-	-	-
COc1cc2cc(C(c3nnnn3Cc3ccc(F)cc3)N3CCCCCC3)c(=O)[nH]c2cc1OC (stereo not given)	0	-7.7	-28%	0	0	KCNQ2 inh confirm=+
COC(=O)N(NC(=O)C(O)(c1ccccc1)c1ccccc1)c1ccccc1	0	-6.99	0	0	0
COc1ccccc1NC(=O)N(Cc1ccccc1)c1ccccn1	-	0	-	-	-
COc1cccc(Oc2ccc(C(F)(F)F)cc2NC(=O)C2=COCCO2)c1	0	-7.5	0	0	0
CCN(CC)S(=O)(=O)c1ccc(N2CCOCC2)c(NC(=O)c2cccc3ccccc23)c1	-	0	-	-	-
CCc1ccc(OCCCC(=O)NCc2ccco2)cc1	0	0	-	-	-
O=C(/C=C/c1ccccc1Cl)N(c1ccccn1)C1CCCCC1	0	-7.44	0	0	0
SMILES	KCNQ2 pot	KCNQ2 block	KCNQ2 inh conf	KCNQ1 spec	CHO Tl ctr	others
Cc1cc(Cl)ccc1OCc1cn2cccnc2n1	0	0	-	-	-
COc1ccc(CNC(=O)c2ccc(N3CCC4(CC3)CC(c3ccc(Cl)cc3)=NO4)c(N)c2)cc1	0	0	-	-	-
Cc1ccc(-n2cc(C(=O)c3cc(Cl)ccc3O)cc(C#N)c2=O)cc1	-	0	-	-	-
COc1ccc(C(=O)Nc2c(-c3ccccc3)nc3ccccn23)c(OC)c1	-	0	-	-	-
CC(C)C1CC(CCN2CCCCC2)(c2ccccc2)CCO1 (stereo not given)	-	0	-	-	-
COC(=O)c1c(NC(=O)c2ccccc2N(C)S(=O)(=O)c2ccccc2)sc2c1CCCC2	-	0	-	-	-
COc1ccc(/C(N)=N/OC(=O)Cc2cccs2)cc1OC	0	0	-	-	-
O=C(Cc1ccc(Cl)c(Cl)c1)Nc1ccccc1N1CCOCC1	0	0	-	-	-
Cc1ccc(C(=O)NCC(c2ccco2)N2CCc3ccccc3C2)cc1 (stereo not given)	0	-6.7	0	0	0
C=CCc1cccc(/C=N/NC(=O)c2ccccc2OC)c1O	0	0	-	-	-
COc1ccc(C(=O)NC2CC(C)(C)Cc3c2cnn3-c2ccccc2C)c(OC)c1OC (stereo not given)	-	0	-	-	-
CC(=O)c1ccc(N(C(=O)CNC(=O)c2cccs2)C(C(=O)NCC2CCCO2)c2ccccc2)cc1 (stereo not given)	0	0	-	-	-
CCOc1ccc(C(C)NC(=S)NC2CCCCC2)cc1OCC (stereo not given)	0	0	-	-	-
CC(Oc1ccc(Cl)cc1Cl)C(=O)N/N=C1\CCCc2ccccc21 (stereo not given)	0	-6.7	-32%	0	0	KCNQ2 inh confirm=+
